Test results reported in PubChem BioAssay (NCI).
About 83,000 compounds went through this panel and 20% of them were active in at least one assay; those are over-represented in the sample as a whole.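 Step 1: grow cells in 96-well plates. Step 2: add test compound at a single concentration. Step 3: incubate 48 h. Step 4: record percent growth.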 A number with no mark means an inactive call. Activity calls are given as the source filed them. The calls were made as follows: active = growth percent below 10; inactive = the rest.

Assays:
Test in all cases: NCI-60 one-dose screen, 48 h (100 = growth as untreated, 0 = no growth, -100 = all killed)
Conditions in all cases: 10 µM unless noted
EKVX NSCLC = test system: EKVX NSCLC
SN12C renal = test system: SN12C renal
UO-31 renal = test system: UO-31 renal
TK-10 renal = test system: TK-10 renal
ACHN renal = test system: ACHN renal
CAKI-1 renal = test system: CAKI-1 renal
A498 renal = test system: A498 renal
CCRF-CEM leukemia = test system: CCRF-CEM leukemia
MOLT-4 leukemia = test system: MOLT-4 leukemia

SMILES | growth (EKVX NSCLC) | growth (SN12C renal) | growth (UO-31 renal) | growth (TK-10 renal) | growth (ACHN renal) | growth (CAKI-1 renal) | growth (A498 renal) | growth (CCRF-CEM leukemia) | growth (MOLT-4 leukemia)
CCNCCNc1cc(-c2ccc(C#N)cc2)c(C#N)c2nc3ccccc3n12 | 76% | 59.3% | -21.3% (active) | 82.3% | 3.09% (active) | 57.4% | 60.7% | 27.5% | 51.2%
O=C1Nc2ccccc2SC1c1ccccc1Cl (configuration not stated) | 95.2% | 108% | 103% | 88.7% | 115% | 71.9% | 96.3% | 83.9% | 86.4%
COc1cc(/C=C2\C=C(c3ccccc3)N(CCc3ccccc3)C2=O)cc(OC)c1OC | 69.2% | 82% | 69.2% | 81.9% | 30.9% | 80.1% | 34.2% | 100% | 94.8%
CC(=O)c1ccc2c(c1)CCN2 | 117% | 96.7% | 94.2% | 98.1% | 100% |  | 117% | 94.9% | 94.2%
CNC(=O)c1cc(Oc2ccc3nc(NC(=O)Nc4cc(C(F)(F)F)cc(C(F)(F)F)c4)sc3c2)ccn1 | -18.7% (active) | -18.7% (active) | -69.9% (active) | -54.8% (active) | -52.9% (active) | -17.6% (active) | -58.8% (active) | 7.33% (active) | 0.825% (active)
CCNCCNc1cc(C2CCCC2)c(C#N)c2nc3ccccc3n12 | 38% | 46.3% | -74.9% (active) | -24.7% (active) | -34.7% (active) | 39.5% | 75.4% | -8.07% (active) | -17.9% (active)
CN(C)c1ccc(/C=C2\C=C(c3ccccc3)N(CCc3ccccc3)C2=O)cc1 | 46.9% | 89.8% | 61% | 88.7% | 57.6% | 76.9% | 72.8% | 102% | 86.5%
CCNCCNc1cc(-c2ccc(F)cc2)c(C#N)c2nc3ccccc3n12 | 78.4% | 70.9% | 39.9% | 87.5% | 9.08% (active) | 71.2% | -9.7% (active) | 27.1% | 61.4%
COc1c(C)cnc(CSc2nc(-c3ccc(C)cc3)cn2-c2ccc(Cl)cc2)c1C | 92.1% | 94.4% | 63.2% | 101% | 98.9% | 91.1% | 93.9% | 99.8% | 73.5%
Clc1ccc(-c2nnc(-c3ccco3)o2)cc1 | 100% | 82.6% | 84.4% | 120% | 100% | 73.3% | 103% | 87.4% | 90.1%
CCCCN1CCN(c2ccc3nc(-c4ccc5nc(-c6ccc(OCC)c(OCC)c6)[nH]c5c4)[nH]c3c2)CC1 | 24.6% | 18.8% | 74.4% | 57% | 12.7% | 27.7% |  | -0.368% (active) | -0.133% (active)
O=C1CSC(c2ccccc2O)N1c1nnc(Cn2cnnc2)o1 (configuration not stated) | 81.8% | 79.6% | 46.7% | 145% | 89.4% | 71.3% | 106% | 23% | 61.5%
CCNCCNc1cc(-c2ccc(Cl)cc2)c(C#N)c2nc3ccccc3n12 | 11.2% | 44.9% | -95.2% (active) | -20.3% (active) | -60% (active) | 39.5% | 2.87% (active) | -21.3% (active) | -28.7% (active)
O=C(/C=C/C12c3ccccc3C(c3ccccc31)C1C(=O)N(c3ccc(Cl)cc3)C(=O)C12)c1ccccn1 (configuration not stated) | -34.8% (active) | -44.8% (active) | -98.5% (active) | -33.4% (active) | -35.4% (active) | -9.86% (active) |  | 13.1% | 20%
Cc1cccc(-c2cc(O)c(C(=O)N3CCOCC3)s2)c1 | 58.6% | 49.1% | 58.3% | 61.7% | 60.6% | 47.5% | 26.7% | 35.5% | 21.6%
O=c1[nH]c(=O)n(C2CC(O)C(CO)O2)cc1CO (configuration not stated) | 98.8% | 76.2% | 102% | 90.5% | 101% | 86.3% |  | 79.8% | 87.7%
COC(=O)CNC(=O)C(=O)c1c(O)c(O)c(C(C)C)c2cc(C)c(-c3c(C)cc4c(C(C)C)c(O)c(O)c(C(=O)C(=O)NCC(=O)OC)c4c3O)c(O)c12 | 5.91% (active) | 32.9% | 1.7% (active) | 22.6% | 3.33% (active) | 51.4% | 27.6% | 24.4% | 15.7%
CC(C)(C)N1CC(OC(N)=O)C1 | 90.2% | 100% | 85.5% | 94.8% | 106% | 41% | 105% |  | 133%
COc1cc(C2CC(c3ccc(Nc4nc(Nc5ccc(F)cc5)nc(Nc5ccc(Cl)cc5)n4)cc3)=NN2C(C)=O)cc(OC)c1OC (configuration not stated) | 202% | 80.8% | 53.6% | 60.7% | 77.5% |  | 78.4% | 27.6% | 4.27% (active)
COc1cc(/C=C/C(=O)c2cccc(-n3cc(-c4ccccc4)[nH]c3=O)c2)cc(OC)c1OC | 17% | 10.4% | -45.2% (active) | -5.4% (active) | -64.9% (active) | 12.2% | 33.2% | 3.61% (active) | -12.6% (active)
CCCCCCNc1cc(C)nc2ccc(OC)cc12 | 65.7% | 67.9% | 40.4% | 80.4% | 76.4% | 70.9% | 22% | 60.7% | 50.4%
CNC(=O)c1cc(Oc2ccc3nc(Nc4cc(Cl)cc(Cl)c4)ccc3c2)ccn1 | 53.1% | 78.9% | 58.9% | 74.3% | 62.6% | 84.1% | 35.2% | 81.1% | 33.7%
C#C[C@]1(O)CC[C@H]2[C@@H]3CC=C4c5sc(N=C(N)N)nc5CC[C@]4(C)[C@H]3CC[C@@]21C | 12.7% | -56% (active) | -77.7% (active) | 13.4% | -6.84% (active) | -19.9% (active) | -90.8% (active) | 4.5% (active) | -8.43% (active)
NC(=O)CC1(O)C=C(Br)C(=O)C(Br)=C1 | 91.4% | 117% | -53.6% (active) | 17.1% | -59.4% (active) | -10.2% (active) |  | -45% (active) | -53% (active)
C=C(C=O)[C@@H]1CC=C(C=O)CC1 | 2.06% (active) | -14.1% (active) | -41.7% (active) | -42.2% (active) | -54.9% (active) | -31.7% (active) | 81.7% | -52.7% (active) | -40.8% (active)
CCCCCCCCN(CCCCCCCC)C(=N)c1ccnc2ccccc12 | -63.4% (active) | -57.8% (active) | -89.1% (active) | -16.4% (active) | -89.3% (active) | -86.1% (active) | -95.7% (active) | -42.2% (active) | -41.4% (active)
CCOC(=O)c1c2c(c(C)n1C)-c1nn(Cc3ccc(OC)cc3)cc1CC2 | 79.6% | 92.5% | 91.3% | 206% | 91.9% | 85.2% | 98.7% | 82.9% | 69.4%
O=C1NCC(=O)N(Cc2ccco2)[C@H]1Cc1ccccc1 | 89.2% | 98.1% | 99.8% | 85.5% | 105% | 97.4% | 52.9% | 103% | 102%
N[C@@H]1CCC[C@H]1NCCCCN1C(=O)c2cccc3cccc(c23)C1=O | 85.6% | 73.7% | 56.2% | 76.6% | 52.9% |  | 34.8% | 98.4% | 30.8%
CC(C)c1ccc(NC(=O)Cc2ccc(Nc3ncnc4cc(-c5cnn(CCN(C)C)c5)ccc34)cc2)cc1 | -49.6% [30 µM] (active) | -95.9% [30 µM] (active) | -72.9% [30 µM] (active) | -57.3% [30 µM] (active) | -71.5% [30 µM] (active) | -40.7% [30 µM] (active) | 42.2% [30 µM] | -28.2% [30 µM] (active) | -50.9% [30 µM] (active)
